According to article PMC4336329 (PLoS ONE, 2015):
Among all 310,000 compounds or so, about 14,000 (4.5%) showed an effect of 50% or more. Effects have a minus sign here. The full list was thinned out, with strong results kept by preference.

What follows are molecules tested against human ether-à-go-go-related gene (hERG) potassium channel (human, UniProt Q12809) (assay: primary screen, population patch clamp on CHO cells stably expressing hERG; higher = less effect of the substance).
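Further: peak tail current of the secondary pulse compared with the same well before compound.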

human ether-à-go-go-related gene (hERG) potassium channel, sequence (Q12809 whole entry, looked up): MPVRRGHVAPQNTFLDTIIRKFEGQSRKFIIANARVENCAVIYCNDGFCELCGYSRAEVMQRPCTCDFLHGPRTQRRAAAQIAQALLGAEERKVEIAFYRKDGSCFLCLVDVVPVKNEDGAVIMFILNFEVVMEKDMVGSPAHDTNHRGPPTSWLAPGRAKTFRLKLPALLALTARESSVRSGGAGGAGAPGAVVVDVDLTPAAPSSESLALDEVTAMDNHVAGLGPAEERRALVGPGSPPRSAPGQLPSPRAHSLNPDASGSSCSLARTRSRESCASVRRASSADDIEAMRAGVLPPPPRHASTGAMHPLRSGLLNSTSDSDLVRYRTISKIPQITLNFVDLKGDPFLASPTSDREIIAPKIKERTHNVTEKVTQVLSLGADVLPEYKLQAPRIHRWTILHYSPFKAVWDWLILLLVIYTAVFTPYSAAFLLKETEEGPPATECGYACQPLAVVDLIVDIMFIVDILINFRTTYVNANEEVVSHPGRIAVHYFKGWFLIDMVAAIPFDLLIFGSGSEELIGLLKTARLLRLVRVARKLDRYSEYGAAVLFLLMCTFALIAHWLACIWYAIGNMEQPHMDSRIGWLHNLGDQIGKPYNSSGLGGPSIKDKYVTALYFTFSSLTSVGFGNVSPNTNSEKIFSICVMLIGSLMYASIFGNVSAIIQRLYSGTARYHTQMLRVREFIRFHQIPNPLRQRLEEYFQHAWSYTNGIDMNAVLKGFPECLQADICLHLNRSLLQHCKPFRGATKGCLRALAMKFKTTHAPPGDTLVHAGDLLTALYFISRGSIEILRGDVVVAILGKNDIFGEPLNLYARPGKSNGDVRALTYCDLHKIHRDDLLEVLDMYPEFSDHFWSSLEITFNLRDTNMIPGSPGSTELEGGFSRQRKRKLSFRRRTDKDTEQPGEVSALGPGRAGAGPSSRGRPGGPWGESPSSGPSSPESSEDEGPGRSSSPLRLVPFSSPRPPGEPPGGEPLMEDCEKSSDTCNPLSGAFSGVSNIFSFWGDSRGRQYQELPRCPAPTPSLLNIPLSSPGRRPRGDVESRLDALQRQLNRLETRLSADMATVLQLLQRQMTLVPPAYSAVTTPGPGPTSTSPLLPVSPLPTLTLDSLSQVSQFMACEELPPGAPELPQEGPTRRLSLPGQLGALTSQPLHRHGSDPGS

First: CCC1=NN(C(=O)Cc2ccc(OC)cc2)C(O)(C(F)(F)F)C1 (stereo not shown)
Second: COc1ccc(CCNC(=O)c2nonc2N)cc1
The “hERG current change (%, negative = inhibition) at 10uM” value of the first is higher: -6.51% for the first, -15.8% for the second.

Going from `O=C(NC1=NCCS1)c1ccc(Cl)c(S(=O)(=O)N2CCCCC2)c1` to `O=C(NC1CCCCC1)c1ccc2c(=O)n(CC3CCCO3)c(=O)[nH]c2c1` (stereo not shown), the “hERG current change (%, negative = inhibition) at 10uM” value rises from -2.52% to 5.86%.

First: CCOC(=O)C(C(=O)OCC)C1CCS(=O)(=O)C1 (stereo not shown)
Second: CCCCNC(=O)N(O)C1N(CCCC)C(=O)N(CC(=O)OC)C1(C)C (stereo not shown)
The “hERG current change (%, negative = inhibition) at 10uM” value of the first is lower: 14.4% for the first, 20% for the second.

First: Cc1ccnn1C(C)C(=O)O (stereo not shown)
Second: Cc1ccc(NC(=O)c2sc(Cl)nc2-c2ccccc2)cc1C
The “hERG current change (%, negative = inhibition) at 10uM” value of the first is higher: 26.3% for the first, 3.94% for the second.

First: Cc1ccc(C(=O)N/C(=C/c2ccccc2)C(=O)NC(Cc2ccccc2)C(=O)O)cc1 (stereo not shown)
Second: Cc1ccc(C(=O)N/C(=C\c2ccccc2)C(=O)NCc2ccncc2)cc1
The “hERG current change (%, negative = inhibition) at 10uM” value of the first is higher: 8.07% for the first, -71.2% for the second.

First: Cc1ccc(C(=O)N/C(=C/c2ccccc2)C(=O)NCc2ccncc2)cc1
Second: Cc1ccc(C(=O)N/C(=C/c2ccccc2)C(=O)NCC2CCCO2)cc1 (stereo not shown)
The “hERG current change (%, negative = inhibition) at 10uM” value of the first is lower: -65.2% for the first, -21.7% for the second.

Compared with `O=C(/C=C/c1cccs1)c1ccc(Br)cc1`, `O=C(/C=C/c1cccc([N+](=O)[O-])c1)NCc1ccccc1` is lower in “hERG current change (%, negative = inhibition) at 10uM” value: 7.19% for the first, -23.2% for the second.

First: CC(C)Oc1ccc(Br)cc1C(=O)N/N=C/c1c[nH]c2ccccc12
Second: Cc1nc2ccccc2c(=O)n1/N=C/c1ccccc1Cl
The “hERG current change (%, negative = inhibition) at 10uM” value of the first is higher: 16.2% for the first, 12.8% for the second.

Compared with `COc1ccc(NC(=O)N(CCc2ccccc2)Cc2cc3c(C)cc(C)cc3[nH]c2=O)cc1`, `Cc1cc(C)c2cc(CN(CCO)C(=O)Nc3ccc(Cl)cc3)c(=O)[nH]c2c1` is lower in “hERG current change (%, negative = inhibition) at 10uM” value: 14% for the first, -1.76% for the second.

Going from `COc1cc2cc(CN(CCN3CCCC3)C(=O)Nc3ccccc3Cl)c(=O)[nH]c2cc1OC` to `COc1ccc2[nH]c(=O)c(CN(CCN3CCCC3)C(=O)Nc3ccccc3Cl)cc2c1`, the “hERG current change (%, negative = inhibition) at 10uM” value falls from -6.16% to -47.6%.

Going from `Cc1cc(C)c2cc(CN(CCN(C)C)C(=O)Nc3ccccc3Cl)c(=O)[nH]c2c1` to `COc1ccccc1NC(=O)N(CCN(C)C)Cc1cc2cc(C)ccc2[nH]c1=O`, the “hERG current change (%, negative = inhibition) at 10uM” value rises from -55.3% to -50.2%.

First: COc1ccccc1NC(=S)N(Cc1ccco1)Cc1cc2cc(C)ccc2[nH]c1=O
Second: CCN(CC)CCN(Cc1cc2cc(C)ccc2[nH]c1=O)C(=O)Nc1ccccc1OC
The “hERG current change (%, negative = inhibition) at 10uM” value of the first is higher: 3.67% for the first, -62.2% for the second.

Going from `COc1ccccc1NC(=S)N(CCCN(C)C)Cc1cc2cc3c(cc2[nH]c1=O)OCO3` to `CCN(CC)CCCN(Cc1cc2cc3c(cc2[nH]c1=O)OCO3)C(=S)Nc1ccccc1OC`, the “hERG current change (%, negative = inhibition) at 10uM” value falls from 33.3% to -10.5%.

First: CCOc1ccc2[nH]c(=O)c(CN(CCN3CCCC3)C(=S)Nc3ccccc3OCC)cc2c1
Second: CCOc1ccc2[nH]c(=O)c(CN(CCN3CCCC3)C(=S)Nc3ccccc3OC)cc2c1
The “hERG current change (%, negative = inhibition) at 10uM” value of the first is lower: -70.2% for the first, -49.7% for the second.

First: COc1ccccc1NC(=O)N(CCN1CCCC1)Cc1cc2cc(C)ccc2[nH]c1=O
Second: CCN(CC)CCCN(Cc1cc2cc3c(cc2[nH]c1=O)OCO3)C(=O)Nc1ccccc1OC
The “hERG current change (%, negative = inhibition) at 10uM” value of the first is lower: -64.8% for the first, -10.6% for the second.

First: CCOc1ccc(NC(=S)N(CCN2CCOCC2)Cc2cc3cc4c(cc3[nH]c2=O)OCO4)cc1
Second: COc1ccc(C2/C(=C(\O)c3ccc4c(c3)OCCO4)C(=O)C(=O)N2CCCN(C)C)cc1 (stereo not shown)
The “hERG current change (%, negative = inhibition) at 10uM” value of the first is lower: -34.6% for the first, 17% for the second.

Compared with `Cc1ccc(S(=O)(=O)/C(C#N)=C/c2c(N3CC(C)OC(C)C3)nc3ccccn3c2=O)cc1` (stereo not shown), `Cc1ccc(S(=O)(=O)c2cc3c(=O)n4ccccc4nc3n(C)c2=N)cc1C` is higher in “hERG current change (%, negative = inhibition) at 10uM” value: -46.3% for the first, -2.47% for the second.

Going from `CN(C(=S)NC(=O)c1ccccc1)c1c(N)n(Cc2ccccc2)c(=O)[nH]c1=O` to `CC(=O)c1sc(NC(=O)C2CC(=O)N(Cc3ccccc3)C2)nc1-c1ccccc1` (stereo not shown), the “hERG current change (%, negative = inhibition) at 10uM” value falls from 0.51% to -15%.

Going from `Cc1ccc(S(=O)(=O)NCCSc2nnnn2C)cc1` to `CC(=O)Nc1ccc(S(=O)(=O)N2CCSC2c2ccc(C)cc2)cc1` (stereo not shown), the “hERG current change (%, negative = inhibition) at 10uM” value rises from -2.53% to 2.9%.

First: Cc1cc2cc(OCc3ccccc3)ccc2n1C
Second: COC(=O)C1=C(C)N(Cc2ccccc2)C(=O)N[C@H]1c1cccc(C(F)(F)F)c1
The “hERG current change (%, negative = inhibition) at 10uM” value of the first is higher: 18% for the first, -8.04% for the second.

Going from `CN(C)S(=O)(=O)c1cccc(-c2csc(=Nc3ccccc3)n2CCCN2CCOCC2)c1` to `N=c1c(S(=O)(=O)c2ccccc2)cc2c(=O)n3ccccc3nc2n1CC1CCCO1` (stereo not shown), the “hERG current change (%, negative = inhibition) at 10uM” value falls from -26.5% to -34%.

First: O=C1[C@@H]2[C@H](C(=O)N1O)[C@H]1C=C[C@@H]2C1
Second: O=C1C2C3C=CC(C3)C2C(=O)N1c1ccc(-c2nc3ccccc3c(=O)o2)cc1 (stereo not shown)
The “hERG current change (%, negative = inhibition) at 10uM” value of the first is lower: -5.3% for the first, 19.6% for the second.

Compared with `CC(C)(C)c1cc(CP(=O)(c2ccccc2)c2ccccc2)cc(C(C)(C)C)c1O`, `Cc1ccc(S(=O)(=O)/N=C2\C=C(Nc3cccc(C(=O)O)c3)C(=O)c3ccccc32)c(C)c1` is higher in “hERG current change (%, negative = inhibition) at 10uM” value: 14.7% for the first, 27.9% for the second.

First: Cc1csc(NC(=O)c2ccc3c(c2)OCO3)n1
Second: Cc1ccc(-c2csc(NC(=O)C3CC(=O)N(Cc4ccco4)C3)n2)cc1 (stereo not shown)
The “hERG current change (%, negative = inhibition) at 10uM” value of the first is higher: -0.0676% for the first, -25.5% for the second.

Compared with `Nc1c(-c2cccc(Cl)c2)cnn1-c1cccc([N+](=O)[O-])c1`, `CC(=O)c1sc(NC(=O)C2CC(=O)N(Cc3ccco3)C2)nc1-c1ccccc1` (stereo not shown) is lower in “hERG current change (%, negative = inhibition) at 10uM” value: -41.4% for the first, -59.4% for the second.

First: Oc1ccccc1CN1CCCC(N2CCN(c3cccc(C(F)(F)F)c3)CC2)C1 (stereo not shown)
Second: FC(F)(F)c1ccccc1CN1CCCC(N2CCN(c3ccccc3)CC2)C1 (stereo not shown)
The “hERG current change (%, negative = inhibition) at 10uM” value of the first is lower: -61.9% for the first, -0.712% for the second.

First: CCCN1CCC(N2CCN(c3cccc(C(F)(F)F)c3)CC2)CC1
Second: CN1CCC(N2CCN(c3cccc(C(F)(F)F)c3)CC2)CC1
The “hERG current change (%, negative = inhibition) at 10uM” value of the first is lower: -75.3% for the first, -12.8% for the second.

First: CCN(CC)CC(=O)N1CCCC(N2CCN(c3cccc(C(F)(F)F)c3)CC2)C1 (stereo not shown)
Second: O=C(C1CCOCC1)N1CCCC(N2CCN(c3cccc(C(F)(F)F)c3)CC2)C1 (stereo not shown)
The “hERG current change (%, negative = inhibition) at 10uM” value of the first is higher: -10.5% for the first, -12.9% for the second.

First: Fc1ccccc1N1CCN(C2CCCN(Cc3cccc(C(F)(F)F)c3)C2)CC1 (stereo not shown)
Second: Fc1ccccc1N1CCN(C2CCCN(Cc3ccccc3C(F)(F)F)C2)CC1 (stereo not shown)
The “hERG current change (%, negative = inhibition) at 10uM” value of the first is lower: -52.1% for the first, -5.91% for the second.

Going from `CC(=O)c1cccc(CN2CCCC(N3CCN(c4ccccc4F)CC3)C2)c1` (stereo not shown) to `CC(=O)c1ccc(NC(=S)N2CCCC(CO)C2)cc1` (stereo not shown), the “hERG current change (%, negative = inhibition) at 10uM” value rises from -35.3% to 5.17%.

Compared with `COc1ccc(CNC(=O)CN(CCC(C)C)S(=O)(=O)c2ccc3c(c2)OCCO3)cc1`, `COC(=O)c1ccc(C2/C(=C(\O)c3ccc4c(c3)OCCO4)C(=O)C(=O)N2CCCN(C)C)cc1` (stereo not shown) is lower in “hERG current change (%, negative = inhibition) at 10uM” value: -7.73% for the first, -55.9% for the second.

First: Cc1ccc(C2CC(c3cccc(Br)c3)Nc3nnnn32)cc1 (stereo not shown)
Second: COc1ccc(-c2csc(NC(=O)C3CC(=O)N(Cc4ccco4)C3)n2)cc1 (stereo not shown)
The “hERG current change (%, negative = inhibition) at 10uM” value of the first is higher: -7.07% for the first, -70.4% for the second.

First: COc1ccc(-c2nc(NC(=O)C3CC(=O)N(Cc4ccco4)C3)sc2C)cc1 (stereo not shown)
Second: CN(c1ccc(-c2csc(NC(=O)C3CC(=O)N(Cc4ccco4)C3)n2)cc1)S(C)(=O)=O (stereo not shown)
The “hERG current change (%, negative = inhibition) at 10uM” value of the first is lower: -34.3% for the first, -19% for the second.

Going from `CC(=O)COc1ccc2c3c(c(=O)oc2c1C)CCCCC3` to `N=c1c(C(=O)NC2CCCCC2)cc2c(=O)n3ccccc3nc2n1CC1CCCO1` (stereo not shown), the “hERG current change (%, negative = inhibition) at 10uM” value falls from -8.54% to -74.9%.

Compared with `Cl.O=C(NCCCn1ccnc1)c1ccc(S(=O)(=O)N2CCOCC2)cc1`, `CC1CC(C)CN(S(=O)(=O)c2ccc3c(c2)oc(=O)n3CC(=O)NCc2cccnc2)C1` (stereo not shown) is lower in “hERG current change (%, negative = inhibition) at 10uM” value: 8.09% for the first, -17.2% for the second.

Going from `COCCCN1C(=O)C(=O)/C(=C(/O)c2ccc3c(c2)OCCO3)C1c1ccc(C(=O)OC)cc1` (stereo not shown) to `COc1ccc(NC(=O)C(CCSC)N2C(=O)c3ccccc3C2=O)cc1` (stereo not shown), the “hERG current change (%, negative = inhibition) at 10uM” value falls from 1.43% to -10.3%.

Going from `O=C(COC(=O)CC1CC2CCC1C2)NC(=O)NCc1ccco1` (stereo not shown) to `COC(=O)Cc1ccc(NC(=S)N2CCCC(CO)C2)cc1` (stereo not shown), the “hERG current change (%, negative = inhibition) at 10uM” value falls from -4.89% to -63.2%.

Going from `COC(=O)Cc1ccc(NC(=S)N2CCCC(C)C2)cc1` (stereo not shown) to `COCCNC(=O)CSc1nc2ccccc2c(=O)n1CC1CCCO1` (stereo not shown), the “hERG current change (%, negative = inhibition) at 10uM” value falls from 12.7% to -11.9%.

Compared with `CCOC(=O)c1cc2c(=O)n3ccccc3nc2n(CC2CCCO2)c1=NC(=O)/C=C/c1ccccc1` (stereo not shown), `CC(NC(=O)c1cc2c(=O)n3ccccc3nc2n(CC2CCCO2)c1=N)c1ccccc1` (stereo not shown) is lower in “hERG current change (%, negative = inhibition) at 10uM” value: -35.7% for the first, -75.2% for the second.

Compared with `Cc1ccc(S(=O)(=O)c2cc3c(=O)n4ccccc4nc3n(CC3CCCO3)c2=N)cc1C` (stereo not shown), `N=c1c(C(=O)NC2CCCC2)cc2c(=O)n3ccccc3nc2n1CC1CCCO1` (stereo not shown) is lower in “hERG current change (%, negative = inhibition) at 10uM” value: -50.8% for the first, -83.7% for the second.

First: NS(=O)(=O)c1cccc(NC(=O)COC(=O)C2(c3cccc(F)c3)CCCC2)c1
Second: COc1cc(C(=O)NC2CCCC2)c(Br)c(OC)c1OC
The “hERG current change (%, negative = inhibition) at 10uM” value of the first is lower: -6.66% for the first, 7.61% for the second.
